According to the supplement of paper PMC11732987, “Enantioselective OTUD7B fragment discovery through chemoproteomics screening and high-throughput optimisation” (Communications Chemistry, 2025):

Tests used:
Assay in all cases: log2 ratio of Biotin-Ahx-Ub-VS probe labelling (fragment/DMSO); higher = less target engagement (more negative = stronger competition), active = hit call of the paper (q ≤ 0.05, log2 ratio ≤ -1)
Conditions in all cases: compound concentration: 200 uM; treatment time: 3 h
USP42 = target: T1, USP42 (UniProt Q9H9J4)
T1 sequence (whole entry): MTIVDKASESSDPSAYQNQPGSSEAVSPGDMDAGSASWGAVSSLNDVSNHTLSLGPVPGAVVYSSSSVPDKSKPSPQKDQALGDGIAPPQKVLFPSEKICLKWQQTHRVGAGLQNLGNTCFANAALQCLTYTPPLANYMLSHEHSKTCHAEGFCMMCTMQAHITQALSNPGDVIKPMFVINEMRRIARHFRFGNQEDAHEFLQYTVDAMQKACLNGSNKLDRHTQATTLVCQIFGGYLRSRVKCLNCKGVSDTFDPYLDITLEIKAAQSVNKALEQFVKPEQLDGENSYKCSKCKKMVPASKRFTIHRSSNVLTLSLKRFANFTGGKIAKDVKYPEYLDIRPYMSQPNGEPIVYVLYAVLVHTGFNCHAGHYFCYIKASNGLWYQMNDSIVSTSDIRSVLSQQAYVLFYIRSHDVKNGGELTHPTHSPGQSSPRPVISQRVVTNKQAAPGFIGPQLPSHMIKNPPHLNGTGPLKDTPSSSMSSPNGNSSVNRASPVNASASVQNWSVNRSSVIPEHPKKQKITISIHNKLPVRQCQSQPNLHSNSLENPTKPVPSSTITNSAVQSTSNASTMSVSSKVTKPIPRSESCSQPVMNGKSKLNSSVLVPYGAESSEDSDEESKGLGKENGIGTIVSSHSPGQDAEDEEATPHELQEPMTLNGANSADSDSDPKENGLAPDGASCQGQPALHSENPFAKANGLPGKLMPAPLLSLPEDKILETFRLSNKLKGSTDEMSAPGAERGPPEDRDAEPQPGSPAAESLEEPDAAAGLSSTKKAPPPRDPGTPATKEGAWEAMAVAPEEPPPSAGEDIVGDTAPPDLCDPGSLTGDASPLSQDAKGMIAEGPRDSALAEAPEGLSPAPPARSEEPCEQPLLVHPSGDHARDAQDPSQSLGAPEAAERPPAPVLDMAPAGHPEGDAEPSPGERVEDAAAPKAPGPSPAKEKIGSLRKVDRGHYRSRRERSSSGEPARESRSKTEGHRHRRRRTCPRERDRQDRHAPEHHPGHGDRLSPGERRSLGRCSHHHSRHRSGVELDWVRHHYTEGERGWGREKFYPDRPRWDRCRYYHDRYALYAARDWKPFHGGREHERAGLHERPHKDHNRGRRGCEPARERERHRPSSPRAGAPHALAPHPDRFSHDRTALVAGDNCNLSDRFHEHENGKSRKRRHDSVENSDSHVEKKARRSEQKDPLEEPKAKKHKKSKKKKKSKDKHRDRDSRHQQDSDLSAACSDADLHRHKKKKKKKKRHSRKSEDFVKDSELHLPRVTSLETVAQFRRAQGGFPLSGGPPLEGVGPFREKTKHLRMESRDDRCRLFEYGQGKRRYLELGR
How it was run: (§1)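 HEK293T lysate in Tris/CHAPS/IGEPAL buffer with protease inhibitors (495 µg per sample) was given fragment at 200 µM or vehicle for 3 h, in triplicate. It then received Biotin-Ahx-Ub-VS at 0.5 µM final for 1 h. Labelled DUBs were NeutrAvidin-enriched, digested with LysC and trypsin, and run by diaPASEF LC-MS/MS. Values are average log2 fragment/vehicle ratios by unpaired t-test on global-median-normalised Spectronaut quantities of proteins with ≥2 unique peptides.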

USP46 = USP46 (UniProt P62068)
How it was run: as §1

USP47 = target: T2, USP47 (UniProt Q96K76)
T2 sequence (whole entry): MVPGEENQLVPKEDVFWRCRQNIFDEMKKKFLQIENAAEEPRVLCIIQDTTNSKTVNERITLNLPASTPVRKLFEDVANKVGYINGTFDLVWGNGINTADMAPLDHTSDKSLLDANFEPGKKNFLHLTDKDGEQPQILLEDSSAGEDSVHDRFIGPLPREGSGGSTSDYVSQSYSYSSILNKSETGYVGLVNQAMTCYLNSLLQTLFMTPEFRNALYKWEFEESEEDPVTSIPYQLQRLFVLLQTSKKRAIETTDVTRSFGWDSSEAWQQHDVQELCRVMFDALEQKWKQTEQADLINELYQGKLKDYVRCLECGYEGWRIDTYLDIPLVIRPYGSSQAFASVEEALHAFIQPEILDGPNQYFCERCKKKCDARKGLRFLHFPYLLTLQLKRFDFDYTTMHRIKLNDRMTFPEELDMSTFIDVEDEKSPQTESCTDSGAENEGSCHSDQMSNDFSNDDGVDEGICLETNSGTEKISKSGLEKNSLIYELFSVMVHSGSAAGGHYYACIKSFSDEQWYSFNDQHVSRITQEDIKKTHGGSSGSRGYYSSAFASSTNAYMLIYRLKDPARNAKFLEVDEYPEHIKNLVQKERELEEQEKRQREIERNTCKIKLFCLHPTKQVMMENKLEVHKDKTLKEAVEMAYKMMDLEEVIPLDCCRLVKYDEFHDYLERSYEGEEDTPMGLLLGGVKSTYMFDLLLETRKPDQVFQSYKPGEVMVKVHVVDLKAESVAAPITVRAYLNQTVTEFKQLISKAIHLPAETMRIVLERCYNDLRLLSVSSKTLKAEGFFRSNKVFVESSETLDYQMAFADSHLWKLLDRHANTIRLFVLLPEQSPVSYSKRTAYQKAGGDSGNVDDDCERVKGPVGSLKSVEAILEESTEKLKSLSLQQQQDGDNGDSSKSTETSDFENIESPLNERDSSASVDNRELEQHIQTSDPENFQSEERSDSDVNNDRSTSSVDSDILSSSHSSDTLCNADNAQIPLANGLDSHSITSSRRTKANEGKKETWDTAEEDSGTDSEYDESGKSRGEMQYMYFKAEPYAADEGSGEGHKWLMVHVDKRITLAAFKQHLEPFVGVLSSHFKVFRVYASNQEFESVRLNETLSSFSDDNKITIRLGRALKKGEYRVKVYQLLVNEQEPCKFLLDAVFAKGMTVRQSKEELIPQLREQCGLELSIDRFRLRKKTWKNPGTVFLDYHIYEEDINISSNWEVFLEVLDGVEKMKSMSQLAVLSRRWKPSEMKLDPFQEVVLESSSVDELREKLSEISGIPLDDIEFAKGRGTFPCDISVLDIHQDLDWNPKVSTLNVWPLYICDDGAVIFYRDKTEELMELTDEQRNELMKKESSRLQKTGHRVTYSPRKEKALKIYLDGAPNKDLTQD
How it was run: as §1

USP48 = target: T3, USP48 (UniProt Q86UV5)
T3 sequence (whole entry): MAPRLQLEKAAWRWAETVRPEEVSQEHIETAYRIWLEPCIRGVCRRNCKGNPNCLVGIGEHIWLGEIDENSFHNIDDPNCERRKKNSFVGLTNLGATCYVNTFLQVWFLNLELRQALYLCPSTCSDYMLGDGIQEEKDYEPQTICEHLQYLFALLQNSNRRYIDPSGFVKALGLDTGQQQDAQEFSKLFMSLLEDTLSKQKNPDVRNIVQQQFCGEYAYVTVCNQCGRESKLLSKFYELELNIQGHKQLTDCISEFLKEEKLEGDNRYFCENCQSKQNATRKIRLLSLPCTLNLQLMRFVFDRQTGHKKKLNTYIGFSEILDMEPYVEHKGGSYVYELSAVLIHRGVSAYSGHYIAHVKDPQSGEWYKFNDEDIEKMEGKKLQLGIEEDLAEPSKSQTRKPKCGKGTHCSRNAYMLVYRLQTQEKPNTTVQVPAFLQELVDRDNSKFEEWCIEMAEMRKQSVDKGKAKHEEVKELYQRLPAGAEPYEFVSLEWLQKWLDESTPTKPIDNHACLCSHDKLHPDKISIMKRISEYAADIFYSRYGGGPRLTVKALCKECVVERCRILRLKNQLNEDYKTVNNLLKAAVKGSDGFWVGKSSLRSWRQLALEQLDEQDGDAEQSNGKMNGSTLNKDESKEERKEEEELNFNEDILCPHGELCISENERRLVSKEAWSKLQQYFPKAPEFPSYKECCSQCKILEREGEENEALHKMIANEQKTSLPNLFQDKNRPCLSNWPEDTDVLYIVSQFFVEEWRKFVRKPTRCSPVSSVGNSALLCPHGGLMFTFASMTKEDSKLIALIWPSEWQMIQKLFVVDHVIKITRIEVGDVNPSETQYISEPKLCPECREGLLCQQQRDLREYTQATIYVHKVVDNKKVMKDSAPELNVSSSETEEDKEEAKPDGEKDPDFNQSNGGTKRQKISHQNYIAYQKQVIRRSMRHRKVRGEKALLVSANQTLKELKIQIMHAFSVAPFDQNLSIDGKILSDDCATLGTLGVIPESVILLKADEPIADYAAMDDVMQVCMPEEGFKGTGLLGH
How it was run: as §1

USP5 = target: T4, USP5 (UniProt P45974)
T4 sequence (whole entry): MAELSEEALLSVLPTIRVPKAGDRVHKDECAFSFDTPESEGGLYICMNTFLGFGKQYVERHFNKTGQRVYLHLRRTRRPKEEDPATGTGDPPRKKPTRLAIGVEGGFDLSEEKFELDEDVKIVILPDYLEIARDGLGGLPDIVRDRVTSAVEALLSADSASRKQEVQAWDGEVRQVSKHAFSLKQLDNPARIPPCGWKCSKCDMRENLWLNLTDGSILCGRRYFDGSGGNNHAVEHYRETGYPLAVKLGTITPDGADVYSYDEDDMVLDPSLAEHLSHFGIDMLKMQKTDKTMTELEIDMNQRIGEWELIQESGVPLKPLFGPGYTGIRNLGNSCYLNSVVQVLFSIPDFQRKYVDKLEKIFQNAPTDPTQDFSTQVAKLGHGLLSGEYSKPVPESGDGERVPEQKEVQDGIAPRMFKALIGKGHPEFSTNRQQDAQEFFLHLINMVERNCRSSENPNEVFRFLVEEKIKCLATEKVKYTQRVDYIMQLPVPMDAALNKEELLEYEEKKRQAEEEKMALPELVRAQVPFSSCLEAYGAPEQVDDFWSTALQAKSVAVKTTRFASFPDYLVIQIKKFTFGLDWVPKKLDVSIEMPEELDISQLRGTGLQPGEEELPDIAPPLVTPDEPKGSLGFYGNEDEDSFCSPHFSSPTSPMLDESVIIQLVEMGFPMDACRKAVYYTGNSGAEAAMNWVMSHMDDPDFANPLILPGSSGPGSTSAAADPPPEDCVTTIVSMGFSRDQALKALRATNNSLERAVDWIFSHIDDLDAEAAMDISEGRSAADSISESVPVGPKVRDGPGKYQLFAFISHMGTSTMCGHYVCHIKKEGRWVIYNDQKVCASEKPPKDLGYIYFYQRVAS
How it was run: as §1

USP54 = USP54 (UniProt Q70EL1)
How it was run: as §1

USP7 = USP7 (UniProt Q93009)
How it was run: as §1

USP8 = target: T5, USP8 (UniProt P40818)
T5 sequence (whole entry): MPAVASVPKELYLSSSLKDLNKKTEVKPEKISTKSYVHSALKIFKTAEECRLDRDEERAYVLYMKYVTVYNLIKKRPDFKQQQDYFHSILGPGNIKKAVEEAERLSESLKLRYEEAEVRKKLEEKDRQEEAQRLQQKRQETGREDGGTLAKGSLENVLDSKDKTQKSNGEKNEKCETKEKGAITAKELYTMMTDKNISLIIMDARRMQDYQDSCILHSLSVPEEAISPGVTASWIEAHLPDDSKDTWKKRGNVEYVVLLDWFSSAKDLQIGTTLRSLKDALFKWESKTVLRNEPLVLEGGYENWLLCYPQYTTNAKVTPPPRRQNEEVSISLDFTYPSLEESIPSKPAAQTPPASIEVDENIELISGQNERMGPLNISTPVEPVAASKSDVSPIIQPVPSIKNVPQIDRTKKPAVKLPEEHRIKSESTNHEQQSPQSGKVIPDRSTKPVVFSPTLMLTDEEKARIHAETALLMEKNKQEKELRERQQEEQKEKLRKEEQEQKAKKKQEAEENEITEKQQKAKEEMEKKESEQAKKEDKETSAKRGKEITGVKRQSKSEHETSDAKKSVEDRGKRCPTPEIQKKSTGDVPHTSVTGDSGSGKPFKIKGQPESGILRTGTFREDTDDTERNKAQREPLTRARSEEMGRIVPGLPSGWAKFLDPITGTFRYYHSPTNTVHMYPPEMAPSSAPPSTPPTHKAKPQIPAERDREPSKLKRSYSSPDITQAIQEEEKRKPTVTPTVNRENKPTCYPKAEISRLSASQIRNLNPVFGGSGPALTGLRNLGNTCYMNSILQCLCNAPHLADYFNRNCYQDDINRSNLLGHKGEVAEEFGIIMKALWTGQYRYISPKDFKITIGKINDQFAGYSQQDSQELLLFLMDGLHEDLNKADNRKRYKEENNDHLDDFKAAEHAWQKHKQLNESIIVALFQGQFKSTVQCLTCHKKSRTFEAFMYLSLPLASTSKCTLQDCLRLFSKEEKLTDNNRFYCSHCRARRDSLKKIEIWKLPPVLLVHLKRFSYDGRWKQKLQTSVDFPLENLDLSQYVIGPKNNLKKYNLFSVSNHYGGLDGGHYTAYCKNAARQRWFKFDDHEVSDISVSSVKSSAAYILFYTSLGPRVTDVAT
How it was run: as §1

Measured: log2 ratio of Biotin-Ahx-Ub-VS probe labelling

USP7, sequence (Q93009 whole entry, looked up): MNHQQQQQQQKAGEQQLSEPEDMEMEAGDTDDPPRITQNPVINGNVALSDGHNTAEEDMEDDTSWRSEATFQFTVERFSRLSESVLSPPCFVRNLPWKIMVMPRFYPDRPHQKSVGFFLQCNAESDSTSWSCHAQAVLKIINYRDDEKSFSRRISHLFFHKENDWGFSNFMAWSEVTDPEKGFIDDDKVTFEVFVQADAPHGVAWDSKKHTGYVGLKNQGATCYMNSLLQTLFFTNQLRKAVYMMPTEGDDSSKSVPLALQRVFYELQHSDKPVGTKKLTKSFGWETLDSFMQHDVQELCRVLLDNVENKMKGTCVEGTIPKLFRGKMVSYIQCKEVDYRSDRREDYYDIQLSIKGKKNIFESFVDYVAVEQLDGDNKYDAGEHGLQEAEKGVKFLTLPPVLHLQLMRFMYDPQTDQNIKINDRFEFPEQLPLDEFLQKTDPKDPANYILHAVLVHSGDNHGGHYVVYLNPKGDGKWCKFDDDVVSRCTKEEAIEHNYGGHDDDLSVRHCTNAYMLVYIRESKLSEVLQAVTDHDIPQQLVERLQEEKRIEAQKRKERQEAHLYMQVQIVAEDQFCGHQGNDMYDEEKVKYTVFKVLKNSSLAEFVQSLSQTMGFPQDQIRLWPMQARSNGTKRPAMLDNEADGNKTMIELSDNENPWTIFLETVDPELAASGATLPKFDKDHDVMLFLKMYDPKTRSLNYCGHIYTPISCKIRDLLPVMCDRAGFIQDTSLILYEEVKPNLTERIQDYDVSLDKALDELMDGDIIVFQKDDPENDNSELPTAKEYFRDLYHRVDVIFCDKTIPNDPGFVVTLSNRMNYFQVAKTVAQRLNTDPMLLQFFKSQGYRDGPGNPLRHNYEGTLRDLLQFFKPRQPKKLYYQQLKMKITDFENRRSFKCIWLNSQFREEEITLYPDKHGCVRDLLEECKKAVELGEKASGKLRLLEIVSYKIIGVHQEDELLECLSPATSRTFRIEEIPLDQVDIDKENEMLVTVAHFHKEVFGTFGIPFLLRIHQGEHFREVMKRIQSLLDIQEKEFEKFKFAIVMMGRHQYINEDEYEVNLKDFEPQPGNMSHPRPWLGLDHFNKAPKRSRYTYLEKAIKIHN
USP46, sequence (P62068 whole entry): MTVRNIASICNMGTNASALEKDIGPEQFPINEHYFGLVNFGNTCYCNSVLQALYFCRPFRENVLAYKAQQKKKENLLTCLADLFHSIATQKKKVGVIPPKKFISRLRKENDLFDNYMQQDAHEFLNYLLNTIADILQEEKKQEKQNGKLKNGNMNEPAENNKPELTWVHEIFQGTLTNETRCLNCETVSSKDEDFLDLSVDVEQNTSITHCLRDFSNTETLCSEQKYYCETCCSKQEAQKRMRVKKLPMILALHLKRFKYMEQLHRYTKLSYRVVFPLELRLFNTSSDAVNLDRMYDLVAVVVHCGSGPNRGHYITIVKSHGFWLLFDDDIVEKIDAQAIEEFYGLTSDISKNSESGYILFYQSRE
USP54, sequence (Q70EL1 whole entry): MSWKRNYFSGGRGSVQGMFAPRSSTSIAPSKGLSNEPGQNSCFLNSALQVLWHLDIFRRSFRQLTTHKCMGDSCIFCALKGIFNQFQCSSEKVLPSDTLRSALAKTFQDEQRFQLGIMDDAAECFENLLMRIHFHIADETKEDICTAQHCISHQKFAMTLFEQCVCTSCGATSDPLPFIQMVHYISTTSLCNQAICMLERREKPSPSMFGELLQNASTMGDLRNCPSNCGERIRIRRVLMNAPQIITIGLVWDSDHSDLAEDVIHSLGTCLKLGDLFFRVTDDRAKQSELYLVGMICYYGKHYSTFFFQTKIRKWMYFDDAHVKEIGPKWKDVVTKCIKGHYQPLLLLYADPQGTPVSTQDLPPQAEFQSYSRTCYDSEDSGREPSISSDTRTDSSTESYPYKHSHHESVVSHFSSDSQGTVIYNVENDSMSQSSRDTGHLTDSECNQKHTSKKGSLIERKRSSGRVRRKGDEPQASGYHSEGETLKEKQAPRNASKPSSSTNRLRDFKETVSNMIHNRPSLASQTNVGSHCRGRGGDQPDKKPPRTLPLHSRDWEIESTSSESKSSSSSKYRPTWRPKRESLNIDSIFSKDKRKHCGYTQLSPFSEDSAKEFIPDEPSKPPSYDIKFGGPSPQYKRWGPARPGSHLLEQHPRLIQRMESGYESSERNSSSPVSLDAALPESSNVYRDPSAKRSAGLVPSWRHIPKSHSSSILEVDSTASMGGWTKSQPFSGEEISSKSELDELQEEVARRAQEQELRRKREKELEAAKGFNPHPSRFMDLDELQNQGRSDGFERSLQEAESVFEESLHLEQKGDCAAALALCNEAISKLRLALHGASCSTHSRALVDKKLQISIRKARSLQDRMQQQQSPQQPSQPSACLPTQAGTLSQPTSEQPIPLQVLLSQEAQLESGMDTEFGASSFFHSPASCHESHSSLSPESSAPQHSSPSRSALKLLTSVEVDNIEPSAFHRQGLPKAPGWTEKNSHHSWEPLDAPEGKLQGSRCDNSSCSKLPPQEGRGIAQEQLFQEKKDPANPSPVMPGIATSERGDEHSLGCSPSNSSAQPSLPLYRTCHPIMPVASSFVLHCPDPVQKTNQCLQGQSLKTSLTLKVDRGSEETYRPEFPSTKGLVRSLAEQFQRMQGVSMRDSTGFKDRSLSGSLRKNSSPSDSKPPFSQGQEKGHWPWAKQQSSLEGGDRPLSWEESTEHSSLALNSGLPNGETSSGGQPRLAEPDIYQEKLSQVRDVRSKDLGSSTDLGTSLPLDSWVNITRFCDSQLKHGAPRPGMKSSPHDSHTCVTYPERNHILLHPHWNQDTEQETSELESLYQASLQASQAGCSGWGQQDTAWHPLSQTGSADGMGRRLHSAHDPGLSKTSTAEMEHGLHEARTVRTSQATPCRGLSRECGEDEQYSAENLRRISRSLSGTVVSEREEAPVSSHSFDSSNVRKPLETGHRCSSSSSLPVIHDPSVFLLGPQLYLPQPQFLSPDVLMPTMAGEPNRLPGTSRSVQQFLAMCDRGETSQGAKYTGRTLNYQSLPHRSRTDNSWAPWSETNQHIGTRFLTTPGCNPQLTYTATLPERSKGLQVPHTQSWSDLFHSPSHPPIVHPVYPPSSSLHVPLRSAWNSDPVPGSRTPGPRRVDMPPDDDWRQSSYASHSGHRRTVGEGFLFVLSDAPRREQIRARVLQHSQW

CC(NC(=O)CCl)c1cccc2ccccc12 (stereo not drawn)
inactive: USP42 -0.241 | USP46 0.159 | USP47 -0.308 | USP48 -0.368 | USP5 0.225 | USP54 0.115 | USP7 -0.339 | USP8 -0.651
